Granule exo inh: lytic granule exocytosis inhibition | 360,000 compounds, 0.66% hits | inhibition, % at 10 µM | TALL-104 LAMP-1 surface exposure, flow cytometry; cells stimulated with thapsigargin and PMA;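 active = inhibition above about 55%, limit read from the data; inconclusive = no clear call, values can overlap the other calls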
ABCB6 inh 2: blocks the human ABCB6 transporter | Q9NP58 | K562-ABCB6 porphyrin accumulation, flow cytometry, 1 h; active compounds read low | fluorescence ratio to DMSO, % at 10 µM | 360,000 compounds, 0.19% hits;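 active = fluorescence ratio to DMSO below 75%, the collection mean minus 3 SD; inconclusive = too few cells collected in the well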;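 note: signal is porphyrin accumulated inside mitochondria; lower ratio means ABCB6 inhibition with less porphyrin fluorescence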
Target sequence (Q9NP58 whole entry, looked up): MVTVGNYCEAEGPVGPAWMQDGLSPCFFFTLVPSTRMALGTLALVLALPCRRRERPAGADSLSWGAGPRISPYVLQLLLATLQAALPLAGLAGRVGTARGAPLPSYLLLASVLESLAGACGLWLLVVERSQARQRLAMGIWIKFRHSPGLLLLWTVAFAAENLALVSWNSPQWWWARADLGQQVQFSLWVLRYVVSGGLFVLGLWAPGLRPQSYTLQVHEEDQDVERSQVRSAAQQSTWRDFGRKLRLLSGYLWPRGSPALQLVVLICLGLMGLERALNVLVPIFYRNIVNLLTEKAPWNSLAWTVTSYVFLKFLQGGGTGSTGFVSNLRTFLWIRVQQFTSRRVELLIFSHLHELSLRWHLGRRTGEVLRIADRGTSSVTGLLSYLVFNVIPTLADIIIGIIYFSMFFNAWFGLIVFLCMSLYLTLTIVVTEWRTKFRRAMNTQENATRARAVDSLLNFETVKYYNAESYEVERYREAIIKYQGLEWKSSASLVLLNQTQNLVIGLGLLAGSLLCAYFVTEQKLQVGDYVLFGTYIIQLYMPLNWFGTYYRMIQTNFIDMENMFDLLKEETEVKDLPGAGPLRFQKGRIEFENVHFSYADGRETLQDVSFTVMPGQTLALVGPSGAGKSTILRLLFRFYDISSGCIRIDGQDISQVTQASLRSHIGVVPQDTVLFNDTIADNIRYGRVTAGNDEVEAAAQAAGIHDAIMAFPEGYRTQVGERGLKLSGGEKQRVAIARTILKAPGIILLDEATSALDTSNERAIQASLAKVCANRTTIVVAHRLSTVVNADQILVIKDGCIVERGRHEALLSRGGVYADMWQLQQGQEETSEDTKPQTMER
Myeloid diff 2: myeloid differentiation induction; ER-HoxA9 myeloid progenitors, lysozyme-GFP differentiation, flow cytometry; calls only at 10 µM; 360,000 compounds, 1% hits; AID 624256;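 active = normalized GFP-positive differentiation at or above the plate's own cutoff, the solvent-only control mean plus 3 SD; inconclusive = no clear call, values can overlap the other calls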;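 note: cells exposed to compound for four days before flow analysis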
Each line names hits and unclear results; the compound was inactive in the other large screens; ! = not active in a repeat. This is a sample that favours compounds with a hit; in the whole collection about 1.8% have one here.

O=C1CC(Cc2ccc(Cl)cc2)C(=O)N1c1ccccn1 (centres undefined)	ABCB6 inh 2 73
O=C(Cn1ncc2c(=O)oc3ccccc3c21)N1CCCN(Cc2ccccc2F)C1	Myeloid diff 2 active
Cc1ccc(N(C)C(=O)C2CCN(S(=O)(=O)c3ccc4c(c3)oc(=O)n4C)CC2)cc1	none
Nc1cc2c3c(cccc3c1)C(=O)N(CCN1CCCC1)C2=O	Myeloid diff 2 active
CCN(CC(=O)Nc1c(F)cccc1F)C(=O)Cn1c(=O)cnc2ccccc21	none
Cn1c(O)c(N=Nc2ccccc2[N+](=O)[O-])c2ccccc21	none
CCc1nc(N)nc(N)c1-c1ccc(Cl)cc1	Myeloid diff 2 active
COc1cc(-c2cc(=O)c3ccc(O)cc3o2)cc(OC)c1OC	none
N/C(=N\N=C/c1ccc(Br)cc1)N/N=C\c1ccc(Br)cc1	Granule exo inh 63
COc1cc(/C=N/NC(=O)c2cccnc2)ccc1OC(=O)c1ccc([N+](=O)[O-])cc1	Granule exo inh 76
Cc1cc(Br)ccc1NC(=O)CN(C)C(=O)C1=COCCO1	none
N#C/C(=C\c1ccc(N2CCCCC2)o1)C(=O)Nc1cccc(Br)c1	Myeloid diff 2 active
Cc1nn(CC(=O)NCCCN2CCCC2=O)c(C)c1[N+](=O)[O-]	none
Clc1ccc(-n2cc(-c3ccc(Br)cc3)[n+]3c2CCCCC3)cc1	none
CC(c1ccccc1)C1C(C#N)=C(N)OC2=C1C(=O)CC(C)(C)C2 (centres undefined)	Granule exo inh 75 (no result: Myeloid diff 2)
COCCNS(=O)(=O)c1ccc2c3c(cccc13)C(=O)N2C	none
CCOC(=O)c1nc2cc3n(c(CC(C)C)c-2c1C)CC(C)=C3C	Myeloid diff 2 active
O=C(N/N=C/c1ccc(F)cc1)c1ccc(Br)cc1	none
Cc1c(N=C/C=C2\N(C)c3ccccc3C2(C)C)c(=O)n(-c2ccccc2)n1C	none
NS(=O)(=O)c1ccc(N2N=C(c3ccccc3)CC2c2ccccc2Cl)cc1 (centres undefined)	none
O=C1c2ccccc2C(=O)N1N(c1ccccc1)c1ccccc1	none
CC(C)(C)c1ccc(C(=O)NCCC(=O)N2CCCC2)cc1	none
CC1=NN(c2ccccc2)C(c2ccco2)C1 (centres undefined)	none
O=C(c1cccc(Cl)c1)N1CCC(=O)N([C@H](COCc2cccc(Cl)c2)Cc2ccccc2)CC1	none
O=[N+]([O-])c1ccc(NN=Cc2ccccc2O)nc1	Myeloid diff 2 inconclusive
CC(O)CNc1nc2ccccc2n1CC(=O)NC12CC3CC(CC(C3)C1)C2 (centres undefined)	none
O=C(CSc1nccc(=O)[nH]1)NC1CCCCCCC1	none
Cc1nn(C)c(C(=O)Sc2cccc(Cl)c2)c1[N+](=O)[O-]	Granule exo inh 64
CCCc1[nH]n(-c2ccc([N+](=O)[O-])cc2)c(=O)c1C=NCCc1c[nH]c2ccccc12	Granule exo inh 90
N#Cc1c2c(c(=S)n(-c3ccccc3)c1N)CCCC2	Myeloid diff 2 active
Cc1ccc(S(=O)(=O)Cc2cc(F)c([N+](=O)[O-])cc2[N+](=O)[O-])cc1	Granule exo inh 72, Myeloid diff 2 inconclusive
CC(C)(C)c1nn2cnnc2n(/N=C/c2ccc(O)cc2)c1=O	none
CCc1ccc(C2=NN(S(C)(=O)=O)C(c3cccs3)C2)cc1 (centres undefined)	Myeloid diff 2 active
CN1CCN(S(=O)(=O)c2ccc(NC(=O)Cc3ccc([N+](=O)[O-])cc3)cc2)CC1	none
COc1ccc([C@H]2CC(=O)C=C(c3cc(OC)ccc3OC)C2)cc1	Myeloid diff 2 active
CCN1C(=O)[C@H]2[C@@H](c3ccc(-c4ccccc4)cc3)N3CCC[C@@]3(C(=O)OC)[C@H]2C1=O	none
CCOc1ccc(C(Nc2cccnc2)c2cc(Cl)c3cccnc3c2O)cc1 (centres undefined)	Myeloid diff 2 active
COc1ccc(CNC(=O)c2cccc(NC(=O)CC3SC(N4CCCCC4)=NC3=O)c2)cc1 (centres undefined)	none
CN1/C(=C/C(=O)c2nc(S(C)(=O)=O)ncc2Cl)C(C)(C)c2ccccc21	Granule exo inh 58 (no result: Myeloid diff 2)
CCCOc1ccc(N)cc1N	Myeloid diff 2 active
C[C@@H]1CNC(=O)c2c(C(=O)N[C@H](C)c3ccccc3)ncn21	none
COc1ccc(C(C(=O)NCCC(C)C)N(CCN2CCOCC2)C(=O)Cn2nnc3ccccc32)c(OC)c1 (centres undefined)	none
c1ccc(Cn2ncc3c(N4CCCCC4)ncnc32)cc1	none
COc1ccc(CNc2cccnc2Cl)cc1	none
CCCN(CC(=O)Nc1ccc(F)c(F)c1F)C(=O)Cn1c(=O)cnc2ccccc21	Myeloid diff 2 active
CN(C)c1ccc(C=Cc2cnccn2)cc1	none
CC(=O)Oc1ccc(C(=O)[C@H]2[C@H]3C(=O)N(c4ccccc4)C(=O)[C@H]3[C@@H]3C=CC=NN32)cc1	none
CC1NC(=O)c2cccnc2-n2c1nc1ccccc1c2=O (centres undefined)	none
O=C(C1CCC1)N1CCC(c2nc3c(nnn3Cc3c(F)cccc3Cl)c(=O)[nH]2)CC1	none
CCCNC(=O)CCCN1C(=O)c2ccccc2Sc2ncccc21	none
CN1CCN(C(=O)CSc2nc(-c3cccs3)cc(-c3cccs3)c2C#N)CC1	Myeloid diff 2 active
COc1ccc(-c2nc(CCNS(=O)(=O)c3ccc4c(c3)OCCO4)cs2)cc1	none
COc1cc(/C=C/C(=O)OCC(=O)Nc2cc(S(=O)(=O)N3CCCC3)ccc2Cl)cc(OC)c1OC	none
C=CCNc1nc(Nc2ccc(OC)c(OC)c2)c2sc(-c3ccccc3)cc2n1	Myeloid diff 2 inconclusive
Cc1ccc(-n2nnnc2SCC(=O)NNC(=O)c2ccc([N+](=O)[O-])cc2)cc1	none
CN1CCc2cc3c(c4c2[C@H]1[C@H](O)c1ccccc1-4)OCO3	none
O=C(CCc1nnc2ccc(NCc3ccco3)nn12)N1CCCCC1	Myeloid diff 2 active
COc1nc(N/N=C/c2ccc(-c3ccccc3[N+](=O)[O-])o2)nc(N2CCOCC2)n1	none
CCN(CCNC(=O)C1CCCN(c2ncnc3c2nc2n3CCCCC2)C1)Cc1ccccc1 (centres undefined)	none
O=C(N/C(=C\c1ccc([N+](=O)[O-])cc1)C(=O)N1CCCCC1)c1ccccc1Br	none
COCCN(C(=O)Cc1cccs1)C(C(=O)NCc1ccc(OC)cc1)c1ccc(C)cc1 (centres undefined)	none
Cc1ccc(S(=O)(=O)NCc2ccco2)cc1C	none
CCCC[n+]1ccn(-c2nc3ccccc3nc2[N-]S(=O)(=O)c2cccs2)c1	none
COc1ccccc1Cc1c(-c2ccc(C#N)cc2)nc2c(Cl)cc(C(F)(F)F)cn12	Myeloid diff 2 active
CCOC(=O)c1c(C)[nH]c(C(=O)/C(C#N)=C/c2ccc(OCC)cc2)c1C	Myeloid diff 2 active
Nc1c(C(=O)c2ccc(Cl)cc2)sc2nsc(SCCN3CCOCC3)c12	Myeloid diff 2 active
CCOc1nc2cnccc2n(CC(=O)Nc2cccc(C)c2C)c1=O	none
c1ccc2c(c1)CC1(CCCCC1)n1nnnc1-2	Myeloid diff 2 active
CN1CCN(c2ccc(S(=O)(=O)N3CCCCC3)cc2NC(=O)/C=C/c2ccc(OC(F)F)cc2)CC1	none
CN(C1CCCCC1)S(=O)(=O)c1cn(C)c(=O)n(C)c1=O	none
c1ccc(Cn2ccnc2C2OCCO2)cc1	none
Cc1cc(C)c2nc3nc(C)c(C)cc3c(N)c2c1	Myeloid diff 2 active
Cc1ccc(NC(=O)CCc2nnc3ccc(NCc4ccco4)nn23)cc1F	Myeloid diff 2 active
